The Inhibition is the share of the control response that was lost under treatment.

In the first assay the test system is Plasmodium falciparum. Briefly: GSK_TCMDC: Inhibition of Plasmodium falciparum Dd2 in whole red blood cells, using parasite LDH activity as an index of growth. Test compounds present at 2uM. Type of assay: functional.
`Cc1cccc2[nH]c(-c3cc(-c4cn[nH]c4)cnc3N)nc12` registered an Inhibition of 93%.
Still for that read-out and setting: in the case of `FC(F)(F)c1ccc2[nH]c(-c3ccc(-c4ccc(CN5CCN(c6ccncc6)CC5)cc4)s3)nc2c1.O=C(O)C(F)(F)F` it was 50%.
`CN1CCN(Cc2cc3cc(NC(=O)/C=C/c4cccc(Cl)c4)ccc3s2)CC1.Cl`: the Inhibition worked out at 72%.
Same read-out and setting: as for `S=C(NCCN1CCOCC1)Nc1ccccc1`, the figure is 1%; as for `c1cncc(-c2cc(N3CCCCC3)nc(-c3ccncc3)n2)c1`, 46%.
The same measure, in the same setting: as for `O=C(NCCSCc1c(F)cccc1Cl)c1cnc2c(c1)nc(-c1c[nH]c(-c3ccccc3)n1)n2CCc1c[nH]cn1`, the figure is 45%; as for `Cc1cccc2nc(-c3ccc(-c4cccc(CNCCCNS(C)(=O)=O)c4)s3)[nH]c12.O=C(O)C(F)(F)F`, 19%; as for `COc1ccc2nc(N3CCN(C(=O)OC(C)(C)C)CC3)nc(NCCCc3ccccc3)c2c1`, 95%.
On to `CC(Cc1ccc(CNC(=O)c2ccc(CC(C)NCCc3cccc(Cl)c3)cc2)cc1)NCCc1cccc(Cl)c1` (stereo not given), for which the Inhibition came out at 66%.
`O=C(Nc1cccc(C(F)(F)F)c1)NC1CCN(c2ccnc3ccccc23)C1.O=C(O)C(F)(F)F` (stereo not given) returned an Inhibition of 69%.
Still for that read-out and setting: in the case of `COc1ccc(-c2ccc(Nc3cccc(S(=O)(=O)CCN4CCC(CCN(C)C)CC4)c3)nc2)cn1` it was 9%.
The same measure, in the same setting: as for `COc1cc(O)c2c(=O)c(OC)c(-c3cccc(Cl)c3OC3O[C@H](CO)[C@@H](O)[C@H](O)[C@H]3O)oc2c1OC` (stereo not given in full), the figure is 6%; as for `O=C(/C=C/c1ccc(C(F)(F)F)cc1)NCCCCCN1CCN(C(=O)Nc2ccc(Cl)cc2)CC1`, 0%.
Same read-out and setting: as for `Cc1cc(NCCc2ccccc2)nc(NC(=N)Nc2cccc(Cl)c2)n1`, the figure is 100%; as for `O=C(Nc1ccc(OC2CCN(Cc3ccc(F)cc3)C2)cc1)c1cccs1.O=C(O)C(F)(F)F` (stereo not given), 92%.
`Cc1ccccc1C1CCN(C2CCC(NC(=O)c3cncc(-c4ccccc4)c3)CC2)CC1` (stereo not given) displayed an Inhibition of 92%.
The same measure, in the same setting: as for `CC(C)Cn1c2ccccc2c2nc3nc(N)nc(N)c3nc21`, the figure is 0%.
The same measure, in the same setting: in the case of `COc1ccc(-c2ccc(CNC(=O)c3ccc(Cl)cc3)c(F)c2)cc1CN1CCCN(C)CC1.O=C(O)C(F)(F)F` it was 48%; in that of `Cl.c1ccc(Oc2ccc(Nc3ccnc(Nc4ccc(OCCN5CCCCC5)cc4)n3)cc2)cc1`, 66%.
The same measure, in the same setting: as for `CN1CCN(c2ccc(-c3cc(-c4ccncc4)c(-c4ccc(Cl)c(O)c4)o3)cc2)CC1.Cl`, the figure is 98%; as for `Clc1ccc(-c2cc(-c3csc(NCCN4CCCCC4)n3)on2)cc1`, 30%; as for `CCN(CC)CCCNc1c2ccccc2nc2ccccc12.Cl`, 0%.
In turn, `COc1ccc2nc(-c3ccc(C(=O)NCCCN4CCN(c5cc(Cl)ccc5OC)CC4)cc3OC)[nH]c2c1` came in with an Inhibition of 24%.
Compound `O=C(c1cccc(-c2noc(C(F)(F)F)n2)c1)N1CCN(c2nsc3ccccc23)CC1` came in with an Inhibition of 81%.
The same measure, in the same setting: in the case of `O=C(CSc1nc(-c2ccccc2Cl)ns1)Nc1ccc2c(c1)OCO2` it was 77%; in that of `COc1cc2nccc(Nc3cccc(Oc4ccccc4)c3)c2cc1OC.Cl`, 95%; in that of `CCN(CC)c1cc(C)c2cc(NC(=O)c3cc(=O)c4ccccc4o3)ccc2n1`, 67%.
The same measure, in the same setting: in the case of `O=C(Nc1ccc(Oc2ccccc2)cc1)N(Cc1ccc(-c2ccc(CN3CCNCC3)cc2)cc1)C1CCN(Cc2ccccc2)CC1.O=C(O)C(F)(F)F` it was 73%; in that of `CC(=O)Oc1c(C2CCN(CCCCNC(=O)c3ccc(NC(=O)c4ccc(Cl)cc4)cc3)CC2)ccc2ccccc12`, 92%.
Same read-out and setting: as for `O=C(Nc1ccc(-c2nc3ccccc3[nH]2)cc1)c1ccc(-c2cccc([N+](=O)[O-])c2)o1`, the figure is 97%; as for `CCOc1ccc(NC(C)=O)c(O)c1`, 0%.
In turn, `CC(=O)Nc1ccc(Cl)c(Cl)c1` displayed an Inhibition of 98%.
For the compound `CN(C)CCOc1cc(NC(=O)Nc2cccc([N+](=O)[O-])c2)ccc1I`, the Inhibition came to 51%.
The same measure, in the same setting: in the case of `COc1cccc(Nc2nc(C)cc(NCc3ccc(-c4c(C)noc4C)cc3)n2)c1` it was 42%; in that of `O=C(O)C(F)(F)F.O=S(=O)(NCCN1CCCC1)c1cccc(-c2cccc(CNCc3ccc(F)cc3)c2)c1`, 73%.
Still for that read-out and setting: as for `COc1ccc(CNCCCCCCCNCc2ccc(Cl)c(Cl)c2)cc1Cl`, the figure is 18%; as for `Br.Cc1cccc(OCCCCON2C(=N)N=C(N)NC2(C)C)c1C`, 95%; as for `C[C@@H](Oc1cc(-n2cnc3ccc(NC(=O)CCN4CCCCC4)cc32)sc1C(N)=O)c1ccccc1Cl`, 60%.
Same read-out and setting: in the case of `CCN(C(=O)CSc1cc(C)c2cc(C)cc(C)c2n1)C1CCS(=O)(=O)C1` (stereo not given) it was 82%; in that of `CC(=O)Nc1ncc(C(=O)Nc2cccc(-c3cccc(-c4nc5cccc(C)c5[nH]4)c3)c2)s1`, 64%.

The next assay has as its system HepG2. Description: GSK_TCMDC: Percent inhibition of human HepG2 cell line. Test compounds present at 10uM. Type of assay: functional.
For the compound `Cc1cccc2[nH]c(-c3cc(-c4cn[nH]c4)cnc3N)nc12`, the Inhibition is 37%.
Same read-out and setting: as for `FC(F)(F)c1ccc2[nH]c(-c3ccc(-c4ccc(CN5CCN(c6ccncc6)CC5)cc4)s3)nc2c1.O=C(O)C(F)(F)F`, the figure is 97%; as for `CN1CCN(Cc2cc3cc(NC(=O)/C=C/c4cccc(Cl)c4)ccc3s2)CC1.Cl`, 54%; as for `S=C(NCCN1CCOCC1)Nc1ccccc1`, 3%.
The same measure, in the same setting: as for `c1cncc(-c2cc(N3CCCCC3)nc(-c3ccncc3)n2)c1`, the figure is 18%; as for `O=C(NCCSCc1c(F)cccc1Cl)c1cnc2c(c1)nc(-c1c[nH]c(-c3ccccc3)n1)n2CCc1c[nH]cn1`, 10%; as for `Cc1cccc2nc(-c3ccc(-c4cccc(CNCCCNS(C)(=O)=O)c4)s3)[nH]c12.O=C(O)C(F)(F)F`, 20%.
The same measure, in the same setting: as for `COc1ccc2nc(N3CCN(C(=O)OC(C)(C)C)CC3)nc(NCCCc3ccccc3)c2c1`, the figure is 9%; as for `CC(Cc1ccc(CNC(=O)c2ccc(CC(C)NCCc3cccc(Cl)c3)cc2)cc1)NCCc1cccc(Cl)c1` (stereo not given), 99%; as for `O=C(Nc1cccc(C(F)(F)F)c1)NC1CCN(c2ccnc3ccccc23)C1.O=C(O)C(F)(F)F` (stereo not given), 23%.
`COc1ccc(-c2ccc(Nc3cccc(S(=O)(=O)CCN4CCC(CCN(C)C)CC4)c3)nc2)cn1` returned an Inhibition of 44%.
On the same count and under the same terms, as for `COc1cc(O)c2c(=O)c(OC)c(-c3cccc(Cl)c3OC3O[C@H](CO)[C@@H](O)[C@H](O)[C@H]3O)oc2c1OC` (stereo not given in full), the figure is 16%.
`O=C(/C=C/c1ccc(C(F)(F)F)cc1)NCCCCCN1CCN(C(=O)Nc2ccc(Cl)cc2)CC1` returned an Inhibition of 37%.
Same read-out and setting: as for `Cc1cc(NCCc2ccccc2)nc(NC(=N)Nc2cccc(Cl)c2)n1`, the figure is 24%; as for `O=C(Nc1ccc(OC2CCN(Cc3ccc(F)cc3)C2)cc1)c1cccs1.O=C(O)C(F)(F)F` (stereo not given), 2%; as for `Cc1ccccc1C1CCN(C2CCC(NC(=O)c3cncc(-c4ccccc4)c3)CC2)CC1` (stereo not given), 27%.
Same read-out and setting: as for `CC(C)Cn1c2ccccc2c2nc3nc(N)nc(N)c3nc21`, the figure is 36%; as for `COc1ccc(-c2ccc(CNC(=O)c3ccc(Cl)cc3)c(F)c2)cc1CN1CCCN(C)CC1.O=C(O)C(F)(F)F`, 25%.
As for `Cl.c1ccc(Oc2ccc(Nc3ccnc(Nc4ccc(OCCN5CCCCC5)cc4)n3)cc2)cc1`, the Inhibition is recorded as 23%.
Same read-out and setting: in the case of `CN1CCN(c2ccc(-c3cc(-c4ccncc4)c(-c4ccc(Cl)c(O)c4)o3)cc2)CC1.Cl` it was 0%; in that of `Clc1ccc(-c2cc(-c3csc(NCCN4CCCCC4)n3)on2)cc1`, 81%.
The same measure, in the same setting: in the case of `CCN(CC)CCCNc1c2ccccc2nc2ccccc12.Cl` it was 17%; in that of `COc1ccc2nc(-c3ccc(C(=O)NCCCN4CCN(c5cc(Cl)ccc5OC)CC4)cc3OC)[nH]c2c1`, 0%; in that of `O=C(c1cccc(-c2noc(C(F)(F)F)n2)c1)N1CCN(c2nsc3ccccc23)CC1`, 18%.
On the same count and under the same terms, in the case of `O=C(CSc1nc(-c2ccccc2Cl)ns1)Nc1ccc2c(c1)OCO2` it was 0%; in that of `COc1cc2nccc(Nc3cccc(Oc4ccccc4)c3)c2cc1OC.Cl`, 25%.
Compound `CCN(CC)c1cc(C)c2cc(NC(=O)c3cc(=O)c4ccccc4o3)ccc2n1` had an Inhibition of 14%.
On the same count and under the same terms, in the case of `O=C(Nc1ccc(Oc2ccccc2)cc1)N(Cc1ccc(-c2ccc(CN3CCNCC3)cc2)cc1)C1CCN(Cc2ccccc2)CC1.O=C(O)C(F)(F)F` it was 31%.
For `CC(=O)Oc1c(C2CCN(CCCCNC(=O)c3ccc(NC(=O)c4ccc(Cl)cc4)cc3)CC2)ccc2ccccc12`, the Inhibition is given as 24%.
In turn, `O=C(Nc1ccc(-c2nc3ccccc3[nH]2)cc1)c1ccc(-c2cccc([N+](=O)[O-])c2)o1` displayed an Inhibition of 47%.
On the same count and under the same terms, in the case of `CCOc1ccc(NC(C)=O)c(O)c1` it was 6%.
The same measure, in the same setting: in the case of `CC(=O)Nc1ccc(Cl)c(Cl)c1` it was 5%; in that of `CN(C)CCOc1cc(NC(=O)Nc2cccc([N+](=O)[O-])c2)ccc1I`, 8%; in that of `COc1cccc(Nc2nc(C)cc(NCc3ccc(-c4c(C)noc4C)cc3)n2)c1`, 33%.
The same measure, in the same setting: as for `O=C(O)C(F)(F)F.O=S(=O)(NCCN1CCCC1)c1cccc(-c2cccc(CNCc3ccc(F)cc3)c2)c1`, the figure is 41%; as for `COc1ccc(CNCCCCCCCNCc2ccc(Cl)c(Cl)c2)cc1Cl`, 27%; as for `Br.Cc1cccc(OCCCCON2C(=N)N=C(N)NC2(C)C)c1C`, 65%.
As for `C[C@@H](Oc1cc(-n2cnc3ccc(NC(=O)CCN4CCCCC4)cc32)sc1C(N)=O)c1ccccc1Cl`, the Inhibition worked out at 36%.
Still for that read-out and setting: as for `CCN(C(=O)CSc1cc(C)c2cc(C)cc(C)c2n1)C1CCS(=O)(=O)C1` (stereo not given), the figure is 5%; as for `CC(=O)Nc1ncc(C(=O)Nc2cccc(-c3cccc(-c4nc5cccc(C)c5[nH]4)c3)c2)s1`, 15%.
